Test results taken from publication PMC9574860, “Chemical Toolkit for PARK7: Potent, Selective, and High-Throughput” (Journal of Medicinal Chemistry, 2022).
The campaign covered roughly 7,900 compounds. About 400 (5.1%) showed an effect of 50% or more. The entries come from a sample that favours strong results as a whole.

Each compound was assayed against Parkinson's disease protein 7 (PARK7/DJ1) (human, UniProt Q99497) (assay: primary screen, percent inhibition; read as competition with a fluorescent probe by fluorescence polarization; higher = more effect of the substance). Conditions: 100 µM.
In short: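 Fluorescence-polarization probe displacement (JYQ-107, 20 nM final, 2 h) after 2 h preincubation of PARK7 (0.2 μM final) with each fragment at 100 μM final. Read-out ex/em 480/520 nm; remaining activity derived from FP signal loss relative to reference controls.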

Sequence of Parkinson's disease protein 7 (PARK7/DJ1) (Q99497 whole entry, looked up, the tested form may be a part): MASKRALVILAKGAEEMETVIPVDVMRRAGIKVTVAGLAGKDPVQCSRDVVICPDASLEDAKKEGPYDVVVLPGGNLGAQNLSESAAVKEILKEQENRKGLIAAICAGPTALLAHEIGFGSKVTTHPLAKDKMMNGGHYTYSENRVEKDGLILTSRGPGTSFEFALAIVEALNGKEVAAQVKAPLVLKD

Structure (SMILES) | Inhibition %
O=C(CCl)Nc1cc(F)cc(F)c1 | 14.6%
C=CCNC(=O)C(C#N)=Cc1cccc(O)c1 | 4.34%
Cc1ccc(C)c(S(=O)(=O)n2nc(C)cc2C)c1 | 1.62%
COc1cc2c(B3OC(C)(C)C(C)(C)O3)cn(C)c2cn1 | 6.59%
O=C1CN(C(=O)CCl)c2ccccc2N1 | 56.7%
CC1CCC(N(C)C(=O)CCl)CC1 (stereo not drawn) | 101%
COC(=O)c1ccc(S(=O)(=O)F)cc1F | 4.21%
CC1(C)OB(c2cccc(OC(F)F)c2)OC1(C)C | 3.49%
CC1=NOC(=O)C1CCC(=O)O (stereo not drawn) | 8.64%
Cc1ccoc1C=C(C#N)C(=O)NCCc1ccccc1 | 0.974%
O=C(CCl)Nc1nc2c(F)c(F)c(F)cc2s1 | -4.93%
Cc1cc(C(=O)CCl)c(C)n1CC(N)=O | 4.29%
O=C(c1ccc(S)nc1)N1CCCC1 | 40.7%
Cc1cc(C(=O)CCl)c(C)n1-c1nccs1 | 4.37%
CCc1cccc(NC(=O)CCl)c1 | 14.1%
O=c1c2ccccc2ncn1CCS(=O)(=O)F | 14.1%
CCOc1cc(C)c(Cl)cc1S(=O)(=O)n1cnc(C)c1 | 5.28%
COc1ccc(S(=O)(=O)n2ccc(C)n2)cc1C | 2.32%

Structure (SMILES) | Inhibition %
Cl.ClCCn1cc(-c2ccccc2)cn1 | 6.06%
N#Cc1cc(N2CC(O)CC2c2cccc(F)c2)ccn1 (stereo not drawn) | 12.9%
C=CC(=O)N1CCC(c2ncc(C)s2)CC1 | 1.87%
N#Cc1ncn(Cc2c(F)cccc2Cl)n1 | 0.988%
COc1ccccc1NS(=O)(=O)C=Cc1ccccc1 | 7.7%
COc1ccc(CS(=O)(=O)F)cc1 | 88.4%
COCC1(C(=O)Nc2cccc(S(=O)(=O)F)c2)CCCC1 | 94.3%
O=C(CCl)Nc1ccc(Cl)cc1F | 49.7%
CC1(C)OB(c2ccc3cc(N)ccc3c2)OC1(C)C | 87.8%
Cc1ccc(S(=O)(=O)F)c2c1NCCC2 | 4.21%
CCN(C(=O)CCl)c1nc2ccccc2s1 | 24.6%
CN(Cc1cc(Cl)cc(Cl)c1)C(=O)CCl | 32.4%
Sc1ccc(Cl)nn1 | 53.5%
COc1ccc(NC(=O)CCl)c([N+](=O)[O-])c1 | 10.4%
CC1CCCCC1NC(=O)Cn1cnc(C#N)n1 (stereo not drawn) | 5.45%
N#Cc1nc(-c2ccco2)oc1N1CCNCC1 | 9.97%
CC1(C2CC2)CCN(c2cncc(C#N)n2)CC1 | 6.7%
Cl.O=S(=O)(F)CCNc1ccc(Cl)cc1 | 66%
